# Assay outcomes (PubChem BioAssay)
# Abeta rescue: restores growth of yeast expressing A-beta42 peptide; yeast expressing A-beta42, growth rescue, OD600, 48 h; response scale: 0% DMSO, 100% iron-clioquinol control; 0.063% of 410,000 active; Potency, µM (top dose mostly 46.1 µM), most hits filed as activators; AID 1347071; note: nearly all actives have a fitted effect of over 55% in size
#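 Growth rescue measured by 600 nm absorbance after 48 h yeast culture at 30 C with compound. Values normalized between DMSO and an equimolar ferric chloride plus clioquinol control.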
# aSyn rescue: inhibitors of alpha-synuclein toxicity in yeast | Yeast expressing alpha-synuclein, growth rescue, BacTiter-Glo, 24 h | Potency, µM (doses to about 46.1 µM), for inactives: top-dose growth rescue (activation), most hits filed as activators | 0.14% of 370,000 active; note: % of control where 0% means no effect; nearly all actives have a fitted effect of over 65% in size
#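 Galactose-induced alpha-syn yeast (OD600=0.02, raffinose-pregrown) + pinned cpd, 24 hr, 30 deg C; growth by BacTiter-Glo luminescence. Growth restoration scores as activation.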
# TDP-43 yeast inh: rescues yeast growth from TDP-43 toxicity | TDP-43 expressing yeast growth rescue, BacTiter-Glo, 24 h | Potency, µM (highest dose often 46.1 µM), for the others: top-dose growth rescue (activation), most hits filed as activators | 1.8% of 410,000 active | AID 652104; note: % of control where 0% means no effect; nearly all actives have a fitted effect of over 50% in size
#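 In this qHTS, compounds that restore growth of yeast expressing TDP-43 appear as activators. Cells (OD600=0.02, galactose medium, raffinose-pregrown) are incubated with compound 24 hr at 30 deg C and growth is quantified by BacTiter-Glo.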
# FUS yeast rescue: rescues growth of FUS-expressing yeast; S. cerevisiae FUS-expressing, growth rescue, OD600, 24 h; 0.24% of 390,000 active; Potency, µM (top dose mostly 76.6 µM), most hits filed as activators;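 note: plate controls were DMSO vehicle for no effect and reference control for full effect; nearly all actives have a fitted effect of over 55% in size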
#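 Toxicity suppression screen in FUS-yeast. Cells induced with 2% galactose, starting OD 0.005, treated 24hr at 30C with compounds at multiple final concentrations; growth by OD600.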
# * marks the source's active call; other numbers are inactive results; i = inactive; ? = inconclusive; . = no result given; ! = not confirmed by another sample; [ ] = remark or other dose. Sampled rows, rich in hits. Any-hit rate of the full collection: about 2.1%. Calls come from the whole dose curve; as a rule, active = well fitted curve in the direction sought with a large enough effect; inconclusive = small, poorly fitted or top-dose-only effect, or another doubt; inactive = no such curve, though single readings can be large; an effect the other way counts as inactive or inconclusive. Potency is the fitted concentration of half-maximal effect.
SMILES,Abeta rescue,aSyn rescue,TDP-43 yeast inh,FUS yeast rescue
Cc1ccc(C)c(N=Cc2cc3c(cc2[N+](=O)[O-])OCO3)c1,i,-7.9%,-2.1%,i
CC1(C(=O)NCC2CCCCC2)CCN1C(=O)Cc1ccc(-c2ccccc2)cc1 (stereo unspecified),i,20.5%,20µM*,?
COC(=O)[C@@]1(Cc2ccc(F)cc2)[C@H]2c3cc(C(=O)N(C)C)n(CC4CC4)c3C[C@H]2CN1C(=O)c1ccccc1,i,8.9%,9.0%,25.1µM*
Cc1cccc(S(=O)(=O)NC(=O)C2(C)CCN2C(=O)c2ccccc2CCc2ccccc2)c1 (stereo unspecified),i,-14.8%,15.8µM*,i
O=C1CSC(c2cccc(Cl)c2Cl)N1c1ccccn1 (stereo unspecified),i,19.4%,14.1µM*,i
CN(C)CCOC1c2ccccc2C=Cc2ccccc21,i,?,?,i
Cc1cc(S(=O)(=O)N2CCCC2)ccc1OCC(=O)NCc1ccccc1,i,1.3%,3.8%,i
O=C(Cc1cccc(NC(=O)C2CCN(C(=O)CCc3ccccc3)CC2)c1)Nc1cccc(C(=O)N2CCOCC2)c1,i,1.8%,4.4%,i
CCCCCCSc1cc(-c2nc3cc(C)ccn3c2NCCCC)ccc1OC,i,-57.4%,-91.3%,28.2µM*!
COc1cc(CNc2ncnc3c2ncn3[C@H]2CN(Cc3cccc4ccccc34)C[C@@H](CO)O2)cc(OC)c1OC,i,3.3%,0.7%,28.2µM*
CCC(CN(C)C)Oc1cc(NCc2ccccc2)c2ncn(C(C)C)c2c1 (stereo unspecified),i,1.9%,3.9%,i
O=C1CCC(c2ccccc2)=NN1,i,-0.5%,-4.1%[9.22 µM],i
Cc1ccc(-c2csc(NC(=O)c3ccc(C)o3)n2)cc1,i,-27.1%,24.2%,.
COc1ccccc1-n1c(C)c2c(OC)cccc(=O)c2c1C,i,-16.3%,23.7%,i
COc1ccc(-n2cnnc2SCc2cnc(-c3ccccc3)s2)cc1,i,0.1%,20µM*,i
COC(=O)CCC(=O)Nc1sc(Cc2ccccc2)c(C)c1C(N)=O,i,-6.2%,-21.7%[0.397 µM],i
Cc1nc2ccccc2c(=O)n1/N=C/c1cccs1,i,4.7%,-9.1%[9.22 µM],i
CCCCOC(=O)Cn1c(=O)c2c(nc3n2CCCCN3c2ccc(C)cc2)n(C)c1=O,i[9.22 µM],0.0%,-1.4%,i
Cc1ccc(-c2cnc3c(Nc4cccc(OC(F)(F)C(F)F)c4)nccn23)cc1,i,-16.5%,9.4%,i
O=C1CSC(c2ccc(Cl)c(Cl)c2)N1c1nccs1 (stereo unspecified),i,0.6%[1.84 µM],14.1µM*,i
CCCc1nc(SCC(=O)Nc2ccccc2)c2c(=O)n(C)c(=O)n(C)c2n1,i,-3.4%,6.5%,i
O=C(CCl)N=c1sccn1Cc1ccccc1Cl,i,3.8%,22.4µM*,i
COc1ccc(C2=CC(=O)CC(c3ccccc3)C2)cc1 (stereo unspecified),i,9.9%,17.8µM*,i
COCCNC(=O)c1cc2c(c(-c3cccc(-c4cc5ccccc5o4)c3)n1)[C@H](CCO)N(S(=O)C(C)(C)C)C2 (stereo partly specified),i,1.6%,4.2%,i
CCN(CC)S(=O)(=O)c1ccc2[nH]cc(C(=O)NC3CC3)c(=O)c2c1,i,1.1%,9.7%,i
SMILES,Abeta rescue,aSyn rescue,TDP-43 yeast inh,FUS yeast rescue
COc1ccc(C(=O)c2cc([N+](=O)[O-])ccc2N2CCOCC2)cc1,?,23.3%,6.5%,.
O=C1CCCCC1C(Nc1ccc(Br)cc1)c1ccccc1 (stereo unspecified),i,19.3%,12.6µM*,i
CCCC1Cc2c(sc3nc(SC)nc(N)c23)CO1 (stereo unspecified),i,-0.1%,-10.3%,i
CC(O)(c1ccccc1)c1nc(-c2ccccc2)cs1 (stereo unspecified),?,3.5%,14.1µM*,i
CNC(=O)c1c(NC(=O)c2ccc(N3C(=O)CCC3=O)cc2)sc2c1CCCC2,i,-11.7%,8.0%,?
O=C1Cc2ccccc2C(=O)N1,i,-8.0%,22.4µM*,i
CCn1cc2nc(SCC(=O)Nc3ccc(F)cc3F)n(Cc3ccccc3)c(=O)c2n1,i,3.8%,12.9%,i
CCCc1nc(SCC(=O)N2CCCc3ccccc32)c2c(=O)n(C)c(=O)n(C)c2n1,i,12.5%,35.5µM*,i
CCn1nc(C(=O)Nc2ccc(S(=O)(=O)Nc3nccs3)cc2)c2ccccc2c1=O,i,-6.2%,-10.1%,25.1µM*
COC(=O)C1=C(C)N(Cc2ccccc2)C(=S)N[C@H]1c1cccc(F)c1,i,?,11.2µM*,?
COc1cnc(-c2ccccn2)nc1Sc1ccc(F)cc1,10µM*,8.6%,-19.4%,i
Nc1ncnc2c1ncn2[C@@H]1O[C@H](C(=O)NCCc2ccc(F)cc2)[C@@H](O)[C@H]1O,i,-5.4%,6.7%,i
S=C1SCN(Cc2cccnc2)CN1Cc1ccccc1,i,-9.9%,25.1µM*,i
CC(=O)Nc1ccc(C(=O)N2c3ccccc3N=C(c3ccc4c(c3)OCO4)C2C(=O)NCc2ccccc2)cc1 (stereo unspecified),i,-10.7%,7.4%,12.6µM*
CCN(CCO)c1ncnc2c1sc1nc(CC(C)C)c3c(c12)CC(C)(C)OC3,i,2.3%,17.8µM*,?
CC(C)(C)c1nnc(N/N=C/c2ccccc2O)n(N)c1=O,11.2µM*,17.8µM*,12.8%,i
CCc1cccc(C)c1NC(=O)c1cnn(-c2ccc(OC)cc2)c1C1CCN(C(=O)OC(C)(C)C)CC1,i,.,6.1%,22.4µM*
O=C(CSc1nc2c(cnn2-c2ccccc2)c(=O)[nH]1)NC1CCS(=O)(=O)C1 (stereo unspecified),i,0.0%,11.5%,i
Cc1nn(-c2ccccc2)c2c1N(CCCC(=O)NCc1ccc(Cl)cc1)C(=O)CS2,i,.,20µM*,?
Cc1ccnc(Nc2nc(-c3ccc(F)cc3)cs2)c1,i,-32.2%,7.94µM*,i
COc1ccc(N2CCN(C(=O)c3ccc(N(C)S(=O)(=O)c4ccc(OC)cc4)cc3)CC2)cc1,i,20.6%,24.2%,?
O=C(Nc1cccnc1)c1ccc([N+](=O)[O-])s1,i,-6.0%,12.6µM*,i
CCCCn1c(N)c(N(CCOC)C(=O)c2cc3ccccc3cc2OC)c(=O)[nH]c1=O,i,0.6%,21.0%,i
CC(=O)c1ccc(-c2ccc(C(=O)N3CCN(c4ccc(F)cc4)CC3)o2)cc1,i,1.4%,0.0%,i
CCOc1ccccc1N1CCN(C(=O)c2ccc(-c3ccc(OC(C)=O)cc3)cc2)CC1,i,1.0%,20µM*,?
SMILES,Abeta rescue,aSyn rescue,TDP-43 yeast inh,FUS yeast rescue
O=C(Cc1ccc(Cl)cc1)NCC(c1cccs1)S(=O)(=O)c1ccc(F)cc1 (stereo unspecified),i,.,35.5µM*,?
O=C(/C=C/c1cccs1)NC(=S)NNC(=O)c1ccccc1O,i,11.3%,-31.8%,i
CCOC(=O)c1cnc2ccc(C)cc2c1Nc1ccc(OCc2ccccc2Cl)cc1,i,.,22.4µM*,i
O=C(Nc1ccc(Cc2ccc(NC(=O)Nc3cccnc3)cc2)cc1)Nc1cccnc1,i,4.6%,0.0%,i
O=C(CNS(=O)(=O)c1cccs1)N1CCCC1,i,-13.6%,6.3%,i
COc1ccc(OCCn2nnc3sc4c(c3c2=O)CCCC4)cc1,i,.,?,i
